This is an account of results in PubChem BioAssay (NCI).

Compounds without any hit were thinned out: in the full panel of roughly 79,000, 15% have a hit. The source made the active and inactive calls. Rule as the data show it: active = growth inhibition above about 70%; inactive = the rest.

A short description of this assay: NCI Yeast Anticancer Drug Screen. Data for the sgs1 mgt1 strain (AID 161).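 Also: 0% = growth of cultures given vehicle only.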 Particulars: S. cerevisiae sgs1 mgt1 strain, at 50.0 µM (retest, dose inferred, filed as 5.0), hits give high values. In a few lines: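 Genetically altered yeast, compound exposure, growth inhibition relative to vehicle.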
On to `CC1=C(C(=O)Nc2cccc(C(F)(F)F)c2)C(c2ccccc2F)C(C(=O)Nc2cccc(C(F)(F)F)c2)=C(C)N1`, for which the growth inhibition is 29% (inactive).
`O=C(c1ccccc1)C(C(=O)c1ccccc1)c1ccc2ccccc2n1`: the growth inhibition was -1% (inactive).
Under `NC(=S)N1N=C2c3ccccc3CC[C@H]2[C@@H]1c1cccs1` stands 63% (inactive); under `O=CC(O)CN1CCCC1` (stereo unspecified), 8% (inactive); under `CCCCCN(CCCCC)CC(C)(C)C(O)c1ccc(OC)c2ccccc12` (stereo unspecified), 81% (active).
Under `CSC(=S)n1nc(-c2cccs2)c(N=Nc2ccccc2)c1C(F)(F)F` stands 97% (active).
Then `CC(O)C1CCCC[N+]1(C)C` (stereo unspecified), with -36% (inactive); and `CCCCCCCCCCCC(=O)N(CCOC(=O)c1ccco1)CCOC(=O)c1ccco1`, with 98% (active).
Consider `CCOC(=O)NC(=S)Nc1ccsc1`, for which the growth inhibition was 0% (inactive).
Turning to `O=C(O)c1ccc(C(O)(c2ccccc2)c2ccccc2)cc1`, the growth inhibition is 90% (active).
On to `N#CSCCSCc1ccc(Cl)cc1`, for which the growth inhibition was 99% (active).
With `CN(/N=C\c1ccc(Cl)cc1)C(c1ccc(Cl)cc1)N(C)/N=C/c1ccc(Cl)cc1` (stereo unspecified), the growth inhibition was 94% (active).
Then `CC(C)(C)[Si](C)(C)OCC1OC(n2cc(I)c(N)nc2=O)C(O[Si](C)(C)C(C)(C)C)C1O[Si](C)(C)C(C)(C)C` (stereo unspecified), with 98% (active); and `O=C1C(=O)c2cc(Br)cc([N+](=O)[O-])c2-c2ccc(Br)cc21`, with 93% (active); and `C(=NCCc1ccccc1)c1ccccc1B1OB(c2ccccc2C=NCCc2ccccc2)OB(c2ccccc2C=NCCc2ccccc2)O1`, with 99% (active).
For the molecule `O=[N+]([O-])c1ccc(-c2ccccc2Cl)c([N+](=O)[O-])c1`, the growth inhibition was 96% (active).
